Assay outcomes: PubChem, Broad Institute
IDE exosite inh: displaces the probe from the exo-site of human IDE; z-score at 20 µM; purified IDE, FL-6b probe fluorescence polarization; stronger effect = lower value; 17,000 tested, 6.3% active; P14735; AID 1259349;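 active means z-score of -3 or lower, meaning strong loss of probe binding signal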;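 further: His-tagged human IDE residues 42-1019 made in E. coli with 30 nM FL-6b probe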
Target sequence (P14735 42-1019 limits assumed): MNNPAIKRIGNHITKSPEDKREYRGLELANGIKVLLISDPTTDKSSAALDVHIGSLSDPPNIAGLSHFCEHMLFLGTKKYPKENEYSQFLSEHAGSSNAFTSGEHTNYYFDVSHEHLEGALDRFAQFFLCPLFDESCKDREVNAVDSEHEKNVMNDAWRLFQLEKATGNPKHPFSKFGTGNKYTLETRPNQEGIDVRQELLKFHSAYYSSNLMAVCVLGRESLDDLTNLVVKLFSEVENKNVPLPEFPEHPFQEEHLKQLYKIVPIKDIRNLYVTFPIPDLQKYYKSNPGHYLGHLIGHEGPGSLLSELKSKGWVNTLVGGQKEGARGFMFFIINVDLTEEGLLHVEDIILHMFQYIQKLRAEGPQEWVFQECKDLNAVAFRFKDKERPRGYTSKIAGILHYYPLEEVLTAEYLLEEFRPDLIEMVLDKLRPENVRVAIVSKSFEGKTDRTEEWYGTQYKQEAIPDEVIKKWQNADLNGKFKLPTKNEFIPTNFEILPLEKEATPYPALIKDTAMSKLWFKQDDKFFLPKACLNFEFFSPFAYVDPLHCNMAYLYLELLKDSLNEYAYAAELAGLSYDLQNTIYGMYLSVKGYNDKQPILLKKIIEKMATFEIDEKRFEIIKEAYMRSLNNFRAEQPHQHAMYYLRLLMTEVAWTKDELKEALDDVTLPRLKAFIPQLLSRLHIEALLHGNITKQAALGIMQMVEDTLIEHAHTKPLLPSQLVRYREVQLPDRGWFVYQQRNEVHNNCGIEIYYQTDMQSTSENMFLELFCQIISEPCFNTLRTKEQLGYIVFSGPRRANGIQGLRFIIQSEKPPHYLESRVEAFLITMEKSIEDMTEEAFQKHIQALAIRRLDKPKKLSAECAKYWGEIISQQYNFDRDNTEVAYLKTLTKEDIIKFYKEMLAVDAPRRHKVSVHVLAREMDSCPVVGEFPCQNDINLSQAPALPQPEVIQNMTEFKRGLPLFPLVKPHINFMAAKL
Starred values were filed as active, the others as inactive; ! = a repeat was not active. The entries come from a sample that favours hits as a whole.

SMILES | IDE exosite inh
O=C(CC1CC1)N1CC(=O)N2[C@H](CO)[C@@H](c3ccc(C#Cc4ccc(F)cc4)cc3)[C@@H]2C1 | 3.31
Cc1ccccc1-c1ccc([C@@H]2[C@H](CO)N3C(=O)CN(C(=O)NC4CCCC4)C[C@@H]23)cc1 | -8.13*
O=C(C[C@@H]1C[C@H]2c3cc(NC(=O)c4cccnc4)ccc3O[C@H]2[C@@H](CO)O1)NCc1cc(F)ccc1F | -0.633
CCC(=O)N1CC2(C1)[C@@H](c1ccc(-c3ccccc3C)cc1)[C@@H](CO)N2C(=O)CC | -2.82
C[C@@H]1CN([C@H](C)CO)S(=O)(=O)c2ccc(C#Cc3ccccc3F)cc2O[C@H]1CN(C)C(=O)Cc1cccnc1 | 0.961
COCC(=O)N1CCCCN2[C@H](C1)[C@H](c1ccc(-c3ccc(OC)cc3)cc1)[C@@H]2CO | -0.901
O=C(NCC1CC1)[C@H]1[C@H](CO)[C@H]2Cn3c(ccc(-c4ccccc4F)c3=O)[C@@H]1N2Cc1cncnc1 | -0.78
N#C[C@H]1[C@@H](c2ccc(C#Cc3ccccc3F)cc2)[C@H](CO)N1C(=O)C1CC1 | -2.19
COc1ccc(C#Cc2ccc([C@@H]3[C@H]4CN(C(=O)NC(C)C)CC(=O)N4[C@H]3CO)cc2)cc1 | 1.04
O=C(C1CCC1)N1CC(=O)N2[C@H](CO)[C@@H](c3ccc(Br)cc3)[C@H]2C1 | -0.543
CCC(=O)N1CCCCN2[C@@H](CO)[C@H](c3ccc(/C=C/c4ccccc4)cc3)[C@@H]2C1 | -7.23*
COc1ccc([C@H]2C/C=C\C[C@H](c3cccc(Cl)c3)NC(=O)[C@@H](c3ccccc3)CC(=O)N2)c(OC)c1 | 0.623
CO[C@H]1CN(C)C(=O)c2cc(NC(C)=O)ccc2OC[C@@H](C)N(S(C)(=O)=O)C[C@@H]1C | 0.617
COc1ccccc1-c1ccc([C@H]2[C@H](C#N)N[C@@H]2CO)cc1 | -12*
Cc1cccc(-c2ccc(C3[C@@H]4CN(C(=O)C5CCCCC5)C[C@H]3N4)cc2)c1 (stereo not given in full) | -5.42*!
O=C(Nc1cc(F)ccc1F)N1CC(=O)N2[C@H](CO)[C@@H](c3ccc(-c4cccnc4)cc3)[C@H]2C1 | 1.9
CCN(C[C@H]1N[C@H](CO)[C@@H]1c1ccc(-c2cccc(C#N)c2)cc1)C(C)=O | 4.26
O=C(NC[C@H]1N[C@H](CO)[C@H]1c1ccccc1)C1CC1 | 0.175
CCN1CC(=O)N2[C@@H](CO)[C@H](c3ccc(Br)cc3)[C@@H]2C1 | -0.179
COc1ccc(S(=O)(=O)Nc2ccc3c(c2)OC[C@@H](C)N(Cc2cc(F)ccc2F)C[C@@H](C)[C@H](OC)CN(C)C3=O)cc1 | 1.03
CCCC#Cc1ccc([C@H]2[C@@H](CO)N3C(=O)CN(C(=O)Cc4cccnc4)C[C@H]23)cc1 | -2.97
CO[C@H]1CN(C)C(=O)c2ccc(NC(=O)c3cc(C)on3)cc2OC[C@@H](C)NC[C@H]1C | 1.06
CCCNC(=O)N1CC(=O)N2[C@@H](CO)[C@H](c3ccc(C#Cc4cccc(F)c4)cc3)[C@@H]2C1 | -9.19*
CC(=O)N1[C@H](CN(C(=O)c2ccc(F)cc2)C(C)C)[C@H](c2ccccc2)[C@@H]1CO | 1.55
C/C=C/c1ccc([C@@H]2[C@H](CO)N3C(=O)CN(C(=O)c4ccncc4)C[C@@H]23)cc1 | 0.705
SMILES | IDE exosite inh
O=C(Nc1ccccc1F)N1CCCCN2[C@H](CO)[C@@H](c3ccc(C#Cc4ccccc4)cc3)[C@H]2C1 | -4.14*
CC(=O)N1CC(=O)N2[C@H](CO)[C@@H](c3ccc(-c4ccc(C#N)cc4)cc3)[C@@H]2C1 | 1.76
COc1cccc(C#Cc2ccc([C@H]3[C@@H](C#N)N(C(=O)c4ccccn4)[C@@H]3CO)cc2)c1 | -1.06
CC(C)NC(=O)N1CC(=O)N2[C@H](CO)[C@@H](c3ccc(/C=C/c4ccccc4)cc3)[C@@H]2C1 | -3.31*
COCC(=O)N(C)C[C@@H]1[C@@H](c2ccc(-c3cccnc3)cc2)[C@H](CO)N1C(C)=O | 0.0109
O=C(NC1CCCC1)N1CCCCN2[C@H](CO)[C@@H](c3ccc(/C=C/c4ccccc4)cc3)[C@H]2C1 | -4.25*
N#C[C@H]1[C@@H](c2ccc(C3=CCCC3)cc2)[C@@H](CO)N1C(=O)c1ccccn1 | 0.955
CN(C)CC#Cc1ccc([C@H]2[C@@H](CO)N3C(=O)CN(C(=O)c4cccnc4)C[C@H]23)cc1 | 2.26
O=C(Nc1cccc(F)c1)N1[C@@H]2CNC[C@H]1C2c1ccc(-c2cncnc2)cc1 (stereo not given in full) | -2.72
CCS(=O)(=O)N1CC(=O)N2[C@H](CO)[C@@H](c3ccc(C4=CCCCC4)cc3)[C@@H]2C1 | -0.204
CN1C(=O)c2cc(NS(C)(=O)=O)ccc2OC[C@H]2O[C@H](CC(=O)N3CCOCC3)CC[C@H]21 | -1.04
O=C(C1CC1)N1CC(=O)N2[C@H](CO)[C@@H](c3ccc(C#CCc4ccccc4)cc3)[C@H]2C1 | 0.018
O=C(C1CCOCC1)N1CC(=O)N2[C@H](CO)[C@@H](c3ccc(C#CC4CC4)cc3)[C@H]2C1 | 3.1
COCC(=O)N1CCCCN2[C@H](C1)[C@H](c1ccc(C#Cc3cccnc3)cc1)[C@@H]2CO | 0.392
O=C(c1cccc(F)c1)N1CC(=O)N2[C@H](CO)[C@H](c3ccc(-c4ccccc4F)cc3)[C@H]2C1 | -4.76*
COc1ccccc1C#Cc1ccc([C@H]2[C@@H](CO)N(C(=O)C3CC3)[C@H]2C#N)cc1 | -7.54*
O=C(NC1CCCC1)N1CC(=O)N2[C@@H](CO)[C@@H](c3ccc(-c4cccnc4)cc3)[C@@H]2C1 | 1.29
O=C(c1cccnc1)N1CC(=O)N2[C@H](CO)[C@@H](c3ccc(-c4ccc(F)cc4)cc3)[C@H]2C1 | -0.134
COc1ccc(-c2ccc([C@@H]3[C@@H](CO)N4C(=O)CN(Cc5ccc(C)cc5)C[C@H]34)cc2)cc1 | 2.7
Cc1noc(C)c1NC(=O)Nc1ccc2c(c1)C(=O)N(C)[C@H]1CC[C@@H](CC(=O)N[C@@H]3CCN(Cc4ccccc4)C3)O[C@H]1CO2 | 0.416
COc1cccc(C#Cc2ccc([C@@H]3[C@@H](C#N)N(C(=O)c4ccccn4)[C@@H]3CO)cc2)c1 | -1.26
CN(C)C(=O)c1ccc(-c2ccc(C3[C@@H]4CN(C(=O)c5ccccn5)C[C@H]3N4)cc2)cc1 (stereo not given in full) | 1.1
O=C(C1CC1)N1CC[C@@H]2[C@H]1c1cc(Br)ccc1N[C@@H]2CO | 0.175
COc1ccccc1C#Cc1ccc([C@H]2[C@H](C#N)N(C(=O)C3CC3)[C@H]2CO)cc1 | -7.58*
O=C(Nc1ccccc1)N1CC(=O)N2[C@H](CO)[C@@H](c3ccc(-c4ccc(F)cc4)cc3)[C@H]2C1 | 1.77
SMILES | IDE exosite inh
N#C[C@@H]1[C@H](c2ccc(C#Cc3ccccc3F)cc2)[C@@H](CO)N1C(=O)C1CC1 | 0.0819
Cc1noc(C)c1C(=O)N(C)C[C@H]1OCc2ccccc2-c2ccccc2C(=O)N([C@H](C)CO)C[C@@H]1C | 0.316
COc1ccc(NC(=O)N(C)C[C@H]2OCc3cnnn3CCCC(=O)N([C@@H](C)CO)C[C@@H]2C)c(OC)c1 | -1.32
COc1cccc(C(=O)Nc2ccc3c(c2)C(=O)N(C)[C@H]2CC[C@H](CC(=O)NCc4ccc(F)cc4)O[C@H]2CO3)c1 | -0.354
O=C(Nc1ccccc1F)N1CCCCN2[C@H](C1)[C@@H](c1ccc(/C=C/c3ccccc3)cc1)[C@@H]2CO | -2.72
OC[C@H]1[C@@H](c2ccc(-c3cccc(F)c3)cc2)[C@H]2CN(Cc3cncnc3)CCCCN21 | 1.45
O=C(NC1CCCC1)N1CC(=O)N2[C@@H](CO)[C@H](c3ccc(-c4ccc(F)cc4)cc3)[C@@H]2C1 | -0.0295
CN(C)C(=O)c1ccc(-c2ccccc2[C@H]2[C@H](C#N)N(C(=O)C3CCCCC3)[C@H]2CO)cc1 | -0.294
